Source: PubChem (The Scripps Research Institute Molecular Screening Center)
The sample as a whole holds a higher share of hits than the screen did.
SF1 inhibitor: inhibitors of human nuclear receptor SF-1. Q13285. CHO-K1 Gal4-SF-1 LBD luciferase reporter. inhibition, % at 10 µM. hit rate 0.55% among 65,000. AID 525;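 active = inhibition above the mean inhibition of all tested compounds plus 3 SD, cut at about 48% in these data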;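 note: 0% = SF-1 transfected cells with DMSO and 100% = mock-transfected cells lacking SF-1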
Target sequence (Q13285 whole entry, looked up, the tested form may be a part): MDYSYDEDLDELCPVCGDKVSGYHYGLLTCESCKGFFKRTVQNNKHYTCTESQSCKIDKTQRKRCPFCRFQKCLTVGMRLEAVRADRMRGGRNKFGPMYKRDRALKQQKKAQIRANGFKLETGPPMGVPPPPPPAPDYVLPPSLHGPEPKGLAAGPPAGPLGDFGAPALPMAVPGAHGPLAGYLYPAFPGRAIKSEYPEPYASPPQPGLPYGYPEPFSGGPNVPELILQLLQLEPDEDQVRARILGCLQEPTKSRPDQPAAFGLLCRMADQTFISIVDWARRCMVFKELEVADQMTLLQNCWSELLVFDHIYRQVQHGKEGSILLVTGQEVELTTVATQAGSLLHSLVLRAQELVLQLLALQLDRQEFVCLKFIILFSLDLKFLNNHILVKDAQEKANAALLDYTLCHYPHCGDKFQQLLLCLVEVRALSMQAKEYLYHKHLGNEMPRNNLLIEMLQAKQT
The depositor's hits bear a star.

SMILES	SF1 inhibitor
CCOC(=O)c1cccc(NC(=O)Cn2cc3c(n2)CCC(C)C3)c1 (centres undefined)	13
O=C(Nc1cccc(-c2nnc(-c3ccccc3)o2)c1)C1CCCCC1	-53
CCOC(=O)C1CCN(c2ncnc3c2cnn3-c2ccc(Cl)cc2)CC1	56*
Cc1cc2c(c(=O)n1CCCn1ccnc1)C(c1ccco1)C(C#N)=C(N)O2 (centres undefined)	5
Cn1c(SCC(=O)Nc2sc3c(c2C#N)CCC3)nnc1C1COc2ccccc2O1 (centres undefined)	-4
COCCn1c(C)cc(C(=O)COC(=O)c2n[nH]c3ccccc23)c1C	67*
CCC1(CC)C(=O)N=C2c3ccccc3C(=O)N21	7
Cn1cccc1C(=O)NC(=O)CSc1nc2ccccc2s1	0
CCN(CC)C(=O)c1cc(-c2ccc(Br)cc2)on1	-56
COc1ccc2nc(N3CCCCC3)c(C#N)cc2c1	-50
CN(Cc1ccco1)C(=O)c1ccc(N2CCCC2=O)cc1	-10
c1ccc2c(c1)CCN(c1ncnc3c1[nH]c1ccccc13)C2	86*
COCCN(CC(=O)Nc1ccc(F)cc1)S(=O)(=O)c1ccc(S(=O)(=O)N2CCCC2)cc1	3
c1c2c(cc3sc(N4CCOCC4)nc13)OCO2	-58
C=C(C)CSC1=C(C#N)C(c2ccccc2)CC(=O)N1 (centres undefined)	10
CCc1ccccc1N(CC(=O)NCc1ccco1)C(=O)c1snc(C(N)=O)c1N	-5
CCCC12CN3CC(C)(CN(C1)C3c1ccc(OC(C)C)cc1)C2=O (centres undefined)	8
Cc1cc(C)n2cc(CSc3nnnn3C)nc2n1	-7
CCCCCCC1C(C#N)=C(N)OC2=C1C(=O)CC(C)(C)C2 (centres undefined)	-7
O=C(O)c1cc2nc(-c3ccccc3)cc(C(F)(F)F)n2n1	7
CS(=O)(=O)N1CCN(c2nc(-c3ccc(F)cc3)cs2)CC1	-24
O=C(Cn1ncn2c(cc3ccccc32)c1=O)NCc1ccco1	-8
CCOC(=O)N1CCC(Nc2nc3ccccc3nc2NS(=O)(=O)c2ccc(Cl)cc2)CC1	-54
CC(=O)c1ccc(N2CCN(c3ccc(C(F)(F)F)cn3)CC2)cc1	58*
CCOc1ccccc1C(=O)N1CCN(c2cccc(Cl)c2)CC1	55*
SMILES	SF1 inhibitor
CN(C)c1oc(-c2ccc(OCc3ccccc3)cc2)nc1C#N	-61
Cc1ccc(NC2=NC(c3ccc(C)cc3)n3c(nc(C)cc3=O)N2)cc1 (centres undefined)	-11
Cn1c(SCC(=O)Nc2ccc3c(c2)OCCO3)nnc1-c1ccco1	-16
Cc1nnc(NC(=O)C2COc3ccccc3O2)s1 (centres undefined)	-52
COC(=O)/C(=C1/Oc2cc(C)oc(=O)c2S1)C(F)(F)F	96*
CC(NC(=O)c1cc2ccccc2o1)c1cccs1 (centres undefined)	-11
CCC1CCc2c(sc(NC(=O)c3ccoc3C)c2C(N)=O)C1 (centres undefined)	-33
Cn1nc(CC(=O)Nc2ccc3c(c2)OCCO3)c2ccccc2c1=O	62*
Cc1ccc(S(=O)(=O)N2CCN(C(=O)CN3CCN(C)CC3)C2)cc1	7
Cc1ccc2c(c1)[nH]c1c(N3CCN(Cc4ccccc4)CC3)ncnc12	50*
Cn1nc(-c2ccc(C(=O)N3CCN(c4ccccc4)CC3)cc2)c2ccccc2c1=O	1
CC1CCN(c2nc3ccc(C(=O)O)cc3s2)CC1	94*
CC(C)N(C=O)C1(C(=O)NC2CCCCC2)CCCCC1	0
CN(C)c1ccc(N/C=C/C(=O)c2ccccc2)cc1	66*
N#Cc1c(NC(=O)CSc2ncn[nH]2)sc2c1CCCCC2	88*
O=c1oc2ccccc2c(N2CCCCC2)c1CN1CCCCC1	8
CCSc1nc2c(cnn2-c2ccc(C)cc2)c(=O)[nH]1	-10
Oc1c(CN2CCOCC2)cc(COCc2ccccc2)c2cccnc12	73*
Cc1ccc(C)c(S(=O)(=O)Nc2ccc(S(=O)(=O)Nc3onc(C)c3C)cc2)c1	7
CC(C)(C)c1ccc(-c2cc(N)n[nH]2)cc1	48*
O=c1[nH]c2cccnc2n1Cc1ccco1	-16
CCCCN(CC)Cc1ccc(CNC(=O)Nc2ccc(OC)cc2OC)o1	-7
COC1Cc2ccccc2N(C(=O)N2CCN(CCO)CC2)c2ccccc21 (centres undefined)	0
COc1cc(NC(=O)C2CC2)c(C(=O)O)cc1OC	-3
Cn1c(COc2ccc3ccccc3c2)nnc1SCC(=O)O	10
SMILES	SF1 inhibitor
CCOC(=O)c1sc(NC(=O)c2ccc3ncsc3c2)nc1C	-76
CC(C(=O)NC1CCCC1)N(C(=O)c1snc(C(N)=O)c1N)c1ccc2c(c1)OCCO2 (centres undefined)	-7
c1ccc(N2CCN(c3ncnc4sc5c(c34)CCC5)CC2)cc1	4
COCCn1c(C)cc(C(=O)COC(=O)c2ccc3ncsc3c2)c1C	-52
Clc1ccc2nc(N3CCCCC3)sc2c1	-65
Clc1ccc(-n2ncc3c(N4CCCC4)ncnc32)cc1	61*
Cc1c(C(=O)O)oc2ccc(S(=O)(=O)NCc3ccc4c(c3)OCO4)cc12	-4
O=C(CN1CCN(c2ccccn2)CC1)Nc1cccc(C(F)(F)F)c1	16
O=C(COc1ccccc1Cl)N1CCN(c2ncccn2)CC1	-5
O=C(CSc1nnnn1C1CC2CCC1C2)Nc1ccnc2ccccc12 (centres undefined)	76*
COc1cccc(-n2c(SCC(=O)NCCc3ccccc3)nnc2-c2ccoc2C)c1	8
COC(=O)c1ccc(CSc2nnnn2-c2ccccc2)o1	6
Cc1ccc(C2=Nc3ccccc3NC(C)(c3ccc(C)o3)C2)o1 (centres undefined)	-106
Cn1nc(C(=O)NCC2CCCO2)c2ccccc2c1=O (centres undefined)	6
CCOC(=O)C1=C(C)NC2=C(C(=O)CCC2)C1c1cc(OC)ccc1OC (centres undefined)	-2
CN1CC(=O)N(C)c2ncn(Cc3ccccc3)c2C1=O	21
Cn1c(-c2ccc3c(c2)OCO3)cnc1NCc1ccccc1	-68
Cc1ccc2cccc(OC(=O)c3ccc4c(c3)OCCO4)c2n1	-12
